Screening data from PubChem BioAssay.
D1 agonist – agonists of human D1 dopamine receptor. P21728. HEK293 T-REx D1 cells, calcium flux, agonist mode. activation, % at 2 µM. actives 1% (n = 360,000)
Target sequence (P21728 whole entry, looked up): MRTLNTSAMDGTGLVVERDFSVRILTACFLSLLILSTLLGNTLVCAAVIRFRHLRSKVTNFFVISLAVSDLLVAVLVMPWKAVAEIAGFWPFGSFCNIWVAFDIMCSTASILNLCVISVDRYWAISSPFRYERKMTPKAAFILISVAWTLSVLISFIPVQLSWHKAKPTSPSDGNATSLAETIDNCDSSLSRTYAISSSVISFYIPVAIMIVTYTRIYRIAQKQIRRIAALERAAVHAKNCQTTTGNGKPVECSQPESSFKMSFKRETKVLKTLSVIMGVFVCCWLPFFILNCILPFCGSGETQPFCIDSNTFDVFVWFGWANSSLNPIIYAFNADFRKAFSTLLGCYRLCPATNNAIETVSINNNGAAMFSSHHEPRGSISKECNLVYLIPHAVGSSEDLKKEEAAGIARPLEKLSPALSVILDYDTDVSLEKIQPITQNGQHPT
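Tetracycline-induced HEK293 TREx D1 cells, force-coupled to calcium signalling, were dye-loaded with a no-wash calcium kit. Compound was pin-added after a 10 s baseline. Fluorescence was read kinetically at 1 cycle/s for 180 s, with calcium rises flagged as agonism.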
D1 antagonist – antagonists of human D1 dopamine receptor | P21728 | HEK293 TREx D1 cells, calcium flux, dopamine EC80; stronger effect = lower value | activity change, negative = inhibition, % at 10 µM | actives 3.2% (n = 360,000) | AID 504652; in the data active means activity change below about -30%
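Using tetracycline-induced force-coupled D1 Hek293 cells and a calcium dye, signals were followed for 180 s after compound, then for 180 s after EC80 dopamine, to detect inhibitors.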
TRHR enhancer – TRH receptor (human) allosteric enhancement; TRHR cells, fluo-8 calcium fluorescence, EC20 TRH enhancement; P34981; actives 0.66% (n = 360,000); AID 493056; enhancement, % at 2 µM; in the data active means enhancement above about 30%
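TRHR-expressing cells loaded with fluo-8 calcium dye were read kinetically (ex 480/em 530) during compound addition, then stimulated with an EC20 of TRH (10 nM final). Enhancement of the Gq-mediated intracellular calcium response was scored.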
D1 PAM – potentiators of human D1 dopamine receptor; P21728; HEK293 TREx D1 cells, calcium flux, dopamine EC20 potentiation; potentiation, % at 10 µM; actives 0.036% (n = 360,000); in the data active means potentiation above about 30%
TRHR ag – agonists of human TRH receptor; P34981; TRHR cells, calcium flux fluo-8, FDSS agonist mode; activation, % at 2 µM; actives 0.18% (n = 360,000)
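TRHR-expressing cells, plated overnight in medium with 10% serum, were loaded with fluo-8 calcium dye at room temperature. After a 10 s baseline, library compound was pin-added and calcium release was recorded kinetically (ex 480/em 530) as agonist response.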
Each line names hits and unclear results; the compound was inactive in the other large screens. Only some compounds are listed: those with a hit (about 4.7% of all), similar ones and a draw of the others. Unless noted, no stated cut-off is given here; in the data, active means activation above about 30%; inactive means the rest.

CC(C)(C)[C@H]1C=C(C(N)=O)O[C@@H](OCc2ccc(CO)cc2)C1	D1 antagonist -30.7
CCc1noc(N)c1C(=O)Nc1ccc(Cl)cc1	none
Cn1c2ccsc2c2ncn(Cc3ccc(F)cc3)c(=O)c21	TRHR enhancer 36
CCc1cc(=O)oc2c(C)c(O[C@@H]3O[C@H](CO)[C@@H](O)[C@H](O)[C@H]3O)ccc12	none
Cc1cccc(C)c1NC(=O)c1nc(SC(C)C)ncc1Cl	none
OC(CN1CCN(c2cccc(Cl)c2)CC1)c1ccccc1 (stereo not drawn)	D1 antagonist -35
Cc1cc(N2CCCC2)c(F)cc1/C=C\[N+](=O)[O-]	D1 agonist 399.5
CN(Cc1c(C(=O)N(C)Cc2ccccc2)nc2ccccn12)CC1Cc2ccccc2O1 (stereo not drawn)	none
COc1ccc(N2CCN(S(=O)(=O)c3ccc4c(c3)CCCN4C(C)=O)CC2)cc1	none
N#CC1=C(N)Oc2cc(O)c(Cl)cc2C1c1ccccc1F (stereo not drawn)	D1 agonist 166, TRHR ag 55
Cc1cc(C)cc(NC(c2cccc(Cl)c2)c2nnc(-c3ccccc3)o2)c1 (stereo not drawn)	none
S=C(Nc1ccc2nsnc2c1)N1CCCCCC1	none
COC(=O)c1ccc2nc(C)cc(Nc3ccccc3C)c2c1	D1 antagonist -33
CCc1sc(C(=O)NCCc2ccc(S(N)(=O)=O)cc2)cc1Br	D1 antagonist -30
O=C(N/N=C\c1ccc2c(c1)OCO2)c1ccco1	none
CCSc1ncc(Cl)c(C(=O)Nc2ccccc2)n1	TRHR enhancer 36
Cc1ccnc(NC(=O)CNC(=O)Cc2cccc3ccccc23)c1	none
CCc1ccc(S(=O)(=O)NCc2ccc(N3CCN(C)CC3)cc2)cc1	none
O=C(Cn1ncc2c([nH]c3ccccc32)c1=O)Nc1cc(F)ccc1F	none
N#CNC(=Nc1cccc(F)c1)SCc1ccccc1F	D1 antagonist -40
COCCNC(=S)N(CCc1c(C)[nH]c2ccc(Cl)cc12)Cc1cccnc1	none
CCn1c(-c2ccsc2)nc2c1c(=O)[nH]c(=O)n2Cc1ccccc1	D1 antagonist -52
COc1ccc(Cl)cc1NC(=O)CSC1=Nc2ccccc2C2=NC(CCC(=O)NCc3ccco3)C(=O)N12 (stereo not drawn)	none
CCOCCCNC(=O)C1CCN(C(=O)c2cc3sccc3n2C)CC1	D1 antagonist -84
COc1ccc(/C=N\NC(=O)CCN2CCN(c3ccccc3)CC2)cc1OC	none
CCOC(=O)c1cc2sccc2n1CC(=O)Nc1ccc(OC)cc1OC	D1 antagonist -39
COC(=O)C1CCN(c2nc3ccccc3nc2C(C#N)C(=O)OCC(C)C)CC1 (stereo not drawn)	none
CCOC(=O)c1cnc2ccc(OCC)cc2c1NCc1ccccc1	D1 antagonist -32
CNC(=O)c1c(NC(=O)c2nc(SCc3ccc(C)cc3)ncc2Cl)sc2c1CCCC2	none
CCc1cc(C(=O)Cc2cnn(-c3ccccc3)c2)c(O)cc1O	D1 agonist 38
Cc1c(C(=O)N2CCCC2)oc2c1-c1nn(CC(=O)NCc3cccc(Br)c3)cc1CC2	none
O=C(c1cnn2c(C(F)(F)F)cc(-c3cccs3)nc12)N1CCN(C(c2ccccc2)c2ccccc2)CC1	D1 antagonist -46.5
COc1ccc(Nc2cc(C)nc3ccccc23)cc1	none
CCOC(=O)C1C(=O)NC(c2ccccc2)=NC1c1ccc(C(C)C)cc1 (stereo not drawn)	D1 antagonist -34
CC1=C(C(=O)Nc2ccccc2C)C(c2cccs2)n2nc(SCc3ccccc3)nc2N1 (stereo not drawn)	none
Cc1cc(C(=O)NN)c2cc(Br)ccc2n1	D1 antagonist -35
Cc1cc(Cl)ccc1NC(=O)CCCn1nc(C)c2c(C)n(-c3ccccc3)nc2c1=O	D1 antagonist -32
COc1cccc(C(=O)Nc2c3c(nn2-c2ccc([N+](=O)[O-])cc2)CS(=O)(=O)C3)c1	none
Cc1ccccc1-c1nc2c(c(SCc3cccc(Cl)c3)n1)Cc1c(CO)cnc(C)c1O2	none
CC(C)OCCCNC(=O)c1ccc2c(c1)N(Cc1c(F)cccc1Cl)C(=O)c1ccccc1S2	none
CC(CNC(=O)c1ccc(CSc2nc3ccncc3n2Cc2cccc(F)c2)cc1)c1ccccc1 (stereo not drawn)	none
CC(=O)c1ccc(S(=O)(=O)N2CCn3cccc3C2c2ccc(F)c(F)c2)cc1 (stereo not drawn)	none (no result: D1 antagonist)
Cc1ccc(S(=O)(=O)c2cnc(SCC(=O)Nc3cc(C)cc(C)c3)nc2N)cc1	none
COc1ccc(C(CNC(=O)c2oc3ccc(C)cc3c2C)N2CCOCC2)cc1 (stereo not drawn)	none
CC(C)Oc1cccc(C(=O)NC(=S)NCc2cccnc2)c1	TRHR enhancer 40
O=C(Nc1ccc(F)c(Cl)c1)Nc1csc2ccccc12	D1 antagonist -33
Clc1nc(-c2n[nH]nc2Cl)n[nH]1	D1 antagonist -31
CNC(=S)N(CCO)Cc1cc2cc3c(cc2[nH]c1=O)OCCO3	none
O=C(c1ccc(S(=O)(=O)N2CCC(c3nc4ccccc4[nH]3)CC2)cc1)N1CCOCC1	D1 antagonist -89
O=C(Cc1ccccc1)Nc1ccc(SC(F)F)cc1	D1 antagonist -40
Cc1ccc(Cl)cc1NC(=O)Nc1nnc(N2CCCC(C)C2)s1 (stereo not drawn)	none
Cc1nn(Cc2ccc(Br)cc2)c(C)c1NC(=O)c1nn(C)cc1Cl	D1 antagonist -39, TRHR enhancer 31
N#Cc1nc(Nc2cc(F)cc(F)c2)nc(Nc2cc(F)cc(F)c2)n1	none
Cc1ccc(Cn2c(SCCN3CCCCC3)nc3c2c(=O)[nH]c(=O)n3C)cc1	D1 antagonist -43
CCOC(=O)CNC(=O)C1CCCc2c1[nH]c1ccc(Cl)cc21 (stereo not drawn)	D1 antagonist -35
Cc1ccc(-c2[nH]ncc2C(=O)c2cccc(F)c2)c(O)c1	none
COc1ccc(CN2C(=O)c3oc4ccc(F)cc4c(=O)c3C2c2ccc(O)cc2)cc1 (stereo not drawn)	D1 antagonist -36
C/C(=N\NC(=O)c1cc(C)nc2ccccc12)c1ccncc1	D1 antagonist -43
CCn1ccc2cc(S(=O)(=O)N3CCC(C(=O)NCCc4ccc(SC)cc4)CC3)ccc21	none
Cc1cc(C)cc(OCC(=O)NNC(=S)NC(=O)C2CC2)c1	none
COC(=O)Cc1ccc(NC(=O)c2ccc3c(c2)C(=O)N(CC2CCCO2)C3=O)cc1 (stereo not drawn)	none
CC(C)(C)NC(=O)NC(=O)COC(=O)c1cccc(OC(F)F)c1	D1 antagonist -31
CCOC(=O)c1sc(NC(=O)/C=C/c2ccc(OCC)cc2)c(C(=O)OCC)c1C	none
CC(C)c1nc2c(c(=O)c3ccccc3n2C)c(=O)n1CCc1ccccc1	D1 agonist 92.9
Cc1nc(SCC(=O)c2ccc(F)cc2)c([N+](=O)[O-])[nH]1	none
Nc1ccc(S(=O)(=O)NC2=NCCCCC2)cc1N	none
COc1cc(/C=C2/NC(=O)NC2=O)ccc1OCC(=O)Nc1ccc(F)cc1	D1 antagonist -71
Cc1ccccc1N1CCN(C(=O)CN2C(=O)c3ccccc3C2=O)CC1	none
